Measurements: the supplement of paper PMC6518042
A number with no mark means an inactive call.

Tested on: Pectobacterium parmentieri SCC3193
Assay: DuctApe activity index (growth/respiration on compound as sole nutrient source, blank-subtracted) (activity index (0-3)); higher = stronger utilization of the compound, active = 3 or more
Conditions: nutrient role (plate category): carbon
Protocol: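 Biolog Phenotype Microarray plates PM1, PM2A (carbon), PM3 (nitrogen) and PM4 (phosphorus/sulfur) inoculated with P. parmentieri SCC3193 in M9-C minimal salts medium with Biolog dye A, and read in the OmniLog for 46 h. Each well was tested in triplicate and the experiment was run twice. DuctApe computed a blank-subtracted activity index (AV, 0-3) from the mean curves; growth is positive at AV >= 3 and negative at AV <= 2.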

Structure (SMILES)	DuctApe activity index
OCc1ccccc1O[C@@H]1O[C@H](CO)[C@@H](O)[C@H](O)[C@H]1O [Salicin]	3 (active)
CC(=O)N[C@H]1[C@H]([C@H](O)[C@H](O)CO)OC(O)(C(=O)O)C[C@@H]1O (stereo partly drawn) [N-Acetyl-Neuraminic acid]	0
O=C[C@H](O)[C@@H](O)[C@H](O)[C@H](O)CO[C@@H]1O[C@H](CO)[C@@H](O)[C@H](O)[C@H]1O [Gentiobiose]	3 (active)
O=C(O)CCC(=O)O [Succinic acid]	3 (active)
O=C1O[C@H]([C@@H](O)CO)[C@@H](O)[C@@H]1O [L-Galactonic acid-g-Lactone]	3 (active)
OC[C@H]1OC(O)[C@@H](O)[C@@H](O)[C@@H]1O (stereo partly drawn) [D-Mannose]	3 (active)
O=C(O)C[C@@H](O)C(=O)O [D-Malic acid]	0
O=C(O)[C@@H](O)[C@H](O)[C@H](O)[C@@H](O)C(=O)O [Mucic acid]	3 (active)
OCC(O)C(O)C(O)CO (stereo not drawn) [Adonitol]	1
CC[C@H](O)C(=O)O [a-Hydroxybutyric acid]	0
O=C(O)Cc1cccc(O)c1 [m-Hydroxyphenyl Acetic acid]	0
OC[C@@H](O)[C@@H](O)CO [i-Erythritol]	0
OC[C@H]1OC(O[C@H]2[C@H](O)[C@@H](O)C(O[C@H]3[C@H](O)[C@@H](O)[C@@H](O)O[C@@H]3CO)O[C@@H]2CO)[C@H](O)[C@@H](O)[C@@H]1O (stereo partly drawn) [Dextrin]	0
